# Inconclusive results are not listed. Where a call stands in place of a potency, no number is given. Calls of active or inactive are those of the source. Unless noted, calls come from the whole dose curve; as a rule, active = well fitted curve in the direction sought with a large enough effect in the repeat runs; inconclusive = weak or mixed curves; inactive = no such curve, though single readings can be large; an effect the other way counts as inactive or inconclusive.
# How the values were obtained:
# [1] = qHTS assay to identify small molecule antagonists of the sonic hedgehog signaling (Shh) pathway (AID 1259369; calls by dose curve; note: nearly all actives have a fitted effect of over 45% in size)
# How it was run: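 Luminescence readout: firefly Luc under Gli1 response element in 3T3Gli1-Luc cells (NIH/3T3 clone). Antagonist mode, stimulation by conditioned medium; compound exposure 24hr at 37 C, 5% CO2.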
# [2] = molecular target: Estrogen receptor beta (Homo sapiens) (UniProt Q92731); test: qHTS assay to identify small molecule agonists of the estrogen receptor beta (ER-beta) signaling pathway (AID 1259377; active = well fitted activation curve with a large enough effect in the signal ratio in the repeat runs, not every such curve was filed as active; the % refers to the signal ratio)
# How it was run: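 Measured by fluorescence intensity from a B/G FRET beta-lactamase substrate (2 h, room temperature) in ER-beta-UAS-bla HEK293T cells treated with DMSO-dissolved compounds for 16 hr at 37C and 5% CO2.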
# [3] = molecular target: Estrogen receptor beta (Homo sapiens) (UniProt Q92731); test: qHTS assay to identify small molecule antagonists of the estrogen receptor beta (ER-beta) signaling pathway (AID 1259378; active = well fitted inhibition curve with a large enough effect in the signal ratio in the repeat runs, not every such curve was filed as active; the % refers to the signal ratio)
# How it was run: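 ER-beta-UAS-bla HEK293T cells in 2% charcoal-stripped FBS medium treated with compound plus 1nM final 17-beta-estradiol for 16 hr at 37C. Beta-lactamase reporter read by FRET substrate fluorescence after 2 hours at room temperature.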
# [4] = qHTS assay to identify small molecule agonists of the androgen receptor (AR) signaling pathway in the presence of an antagonist - cell viability counter screen (AID 1259379); note: nearly all actives have a fitted effect of over 25% in size; note: potency is the fitted concentration of half-maximal effect
# How it was run: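 Viability counter screen: CellTiter-Fluor fluorescence, measured in the same wells as the luciferase read-out. MDA-kb2 cells, 3,000/well, with nilutamide at 3.0uM final and compounds at 15 concentrations, 16 hr at 37C, 0% CO2.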
# [5] = qHTS assay to identify small molecule agonists of the estrogen receptor beta (ER-beta) signaling pathway - cell viability counter screen (AID 1259380); note: nearly all actives have a fitted effect of over 30% in size; note: potency is the fitted concentration of half-maximal effect
# How it was run: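 Luminescence read-out (CellTiter-Glo, 30 min, room temp) taken in the same wells as the beta-lactamase reporter assay; ER-beta-UAS-bla HEK293T cells exposed to DMSO-dissolved compounds for 16 hr at 37C in 2% charcoal-stripped FBS medium.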
# [6] = molecular target: Androgen receptor (Homo sapiens) (UniProt P10275); test: qHTS assay to identify small molecule agonists of the androgen receptor (AR) signaling pathway in the presence of an antagonist (AID 1259381; calls by dose curve; note: nearly all actives have a fitted effect of over 15% in size)
# How it was run: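 Luciferase read-out (ONE-Glo, 30min room temperature) in MDA-kb2 MMTV-reporter cells; agonist mode run in presence of AR antagonist nilutamide, 3.0uM final. Compounds tested as 15-point series, 16hr exposure at 37C, 0% CO2.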
# [7] = qHTS assay to identify small molecule antagonists of the estrogen receptor beta (ER-beta) signaling pathway - cell viability counter screen (AID 1259382); note: series mostly up to about 92 µM; nearly all actives have a fitted effect of over 55% in size
# How it was run: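 Luminescent ATP read-out (CellTiter-Glo, 30 min, RT) taken in the same wells as the bla reporter assay. HEK293T ER-beta-UAS-bla cells in 2% charcoal-stripped FBS were exposed to compounds with 1nM E2 for 16 hr at 37C.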
# [8] = molecular target: Estrogen receptor (Homo sapiens) (UniProt P03372); test: qHTS assay to identify small molecule agonists of the estrogen receptor alpha (ER-alpha) signaling pathway in the presence of an antagonist (AID 1259383; calls by dose curve; note: nearly all actives have a fitted effect of over 15% in size; note: potency is the fitted concentration of half-maximal effect; for activation: top concentration of the series differs between compounds)
# How it was run: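 Luciferase luminescence (ONE-Glo, 30min at room temperature) measured in VM7Luc4E2 cells after 22hr compound exposure at 15 concentrations, with 10.0nM ICI-182,780 final present; cells express endogenous ER-alpha and carry four EREs upstream of luciferase.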
# [9] = qHTS assay to identify small molecule agonists of the estrogen receptor alpha (ER-alpha) signaling pathway in the presence of an antagonist - cell viability counter screen (AID 1259386);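 note: cells exposed to compounds for 22 h at 37 °C before the viability read; nearly all actives have a fitted effect of over 30% in size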; note: potency is the fitted concentration of half-maximal effect
# How it was run: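 Read-out: CellTiter-Fluor fluorescence after 1hr reagent incubation, measured in the same wells as the luciferase readout. VM7Luc4E2 cells were exposed to 15 compound concentrations with 10.0nM ICI-182,780 for 22hr at 37C.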
# [10] = molecular target: Progesterone receptor (Homo sapiens) (UniProt P06401); test: qHTS assay to identify small molecule antagonists of the progesterone receptor (PR) signaling pathway (AID 1346795; active = well fitted inhibition curve with a large enough effect in the signal ratio in the repeat runs, not every such curve was filed as active; the % refers to the signal ratio; note: potency is the fitted concentration of half-maximal effect)
# How it was run: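 After 6 hr plating at 37C in 2% stripped-serum medium, PR-UAS-bla HEK293T cells got compounds, then 1 nM R5020. Sixteen hours later, LiveBLAzer substrate was applied for 2 hr at room temperature and fluorescence was recorded.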
# [11] = qHTS assay to identify small molecule antagonists of the progesterone receptor (PR) signaling pathway - cell viability counter screen (AID 1346798); note: series mostly up to about 92 µM; nearly all actives have a fitted effect of over 50% in size
# How it was run: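 Viability was determined by ATP-based luminescence (CellTiter-Glo) in PR-UAS-bla HEK293T cells cultured in 2% charcoal-stripped serum and incubated 16 hr with compounds under R5020 stimulation.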
# [12] = qHTS assay to identify small molecule antagonists of the TGF-beta/Smad signaling pathway - cell viability counter screen (AID 1346824); note: nearly all actives have a fitted effect of over 50% in size
# How it was run: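 SBE-bla HEK 293T cells, incubated overnight, then compound plus 0.25 ng/mL TGF-beta1 (stock added) for 5 hr at 37 C. Viability was read in the same wells by CellTiter-Glo luminescence after 30 min at room temperature.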
# [13] = qHTS assay to identify small molecule agonists of the TGF-beta/Smad signaling pathway - cell viability counter screen (AID 1346829); note: top concentration of the series differs between compounds; nearly all actives have a fitted effect of over 45% in size
# How it was run: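 SBE-bla HEK 293T cells plated overnight, compound exposure 5 hr at 37 C. Viability read in the same wells by CellTiter-Glo luminescence after 30 min at room temperature, following the beta-lactamase read.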
# [14] = qHTS assay to identify small molecule agonists of the TGF-beta/Smad signaling pathway (AID 1346859; active = well fitted activation curve with a large enough effect in the signal ratio in the repeat runs, not every such curve was filed as active; the % refers to the signal ratio; note: series mostly up to about 77 µM)
# How it was run: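 Dual-wavelength fluorescence (460/530 nm emission) quantified beta-lactamase expression under the Smad binding element in HEK 293T cells following 5 hr compound treatment at 37 C.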
# [15] = qHTS assay to identify small molecule agonists of the sonic hedgehog signaling (Shh) pathway (AID 1259368; calls by dose curve;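 note: NIH/3T3-derived 3T3Gli1-Luc cells carrying a stable Gli1-driven firefly luciferase reporter; series mostly up to about 92 µM; nearly all actives have a fitted effect of over 15% in size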)
# How it was run: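 Read-out: firefly luciferase luminescence from a Gli1 response element reporter stably integrated in NIH/3T3-derived 3T3Gli1-Luc cells, measured 30 min at room temperature after reagent addition. Compound exposure lasted 24 hr at 37 C, 5% CO2.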
# [16] = qHTS assay to identify small molecule agonists or antagonists of the thyroid stimulating hormone receptor (TSHR) signaling pathway - wild type cell line counter screen (AID 1259384; calls by dose curve)
# How it was run: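 Wild-type Hek293 cells, 800/well, 18 h at 37C, then compound with Ro20-1724 for 30 min RT. cAMP by HTRF (cAMP-d2/anti-cAMP cryptate), 1 h RT, fluorescence read. 15 concentrations, triplicates.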
# [17] = molecular target: Thyrotropin receptor (Homo sapiens) (UniProt P16473); test: qHTS assay to identify small molecule antagonists of the thyroid stimulating hormone receptor (TSHR) signaling pathway (AID 1259385; calls by dose curve; note: nearly all actives have a fitted effect of over 20% in size)
# How it was run: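 TSHR-HEK293 cells (800/well) plated 18 h, then compounds with Ro20-1724 and TSH at 1.5 ng/mL final, 30 min at room temperature. cAMP quantified by HTRF (cAMP-d2/anti-cAMP-cryptate, 1 h); 15 concentrations in triplicate.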
# [18] = molecular target: Thyrotropin-releasing hormone receptor (Homo sapiens) (UniProt P34981); test: qHTS assay to identify small molecule antagonists of the thyrotropin-releasing hormone receptor (TRHR) signaling pathway (AID 1346877; active = well fitted inhibition curve with a large enough effect in the repeat runs, not every such curve was filed as active; note: series mostly up to about 51 µM)
# How it was run: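 HEK293/TRHR cells, 18 h, 37 °C; Ca2+ dye 2 h; cpd 5 min RT; TRH 1 nM final; fluorescence read 3 min, 1 s intervals; 15 concs, triplicate.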
# [19] = molecular target: Progesterone receptor (Homo sapiens) (UniProt P06401); test: qHTS assay to identify small molecule agonists of the progesterone receptor (PR) signaling pathway (AID 1346784; calls by dose curve; note: nearly all actives have a fitted effect of over 30% in size)
# How it was run: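 The screen uses PR-UAS-bla HEK 293T cells in charcoal-stripped serum (2%). Compounds are applied for 16 hr at 37C after a 6 hr pre-incubation, and reporter activity is detected with a FRET beta-lactamase substrate after 2 hr at room temperature.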
# [20] = qHTS assay to identify small molecule agonists of the progesterone receptor (PR) signaling pathway - cell viability counter screen (AID 1346799; calls by dose curve; note: nearly all actives have a fitted effect of over 45% in size)
# How it was run: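 Viability was scored by ATP luminescence (CellTiter-Glo, 30 min, room temperature) in the same wells used for the reporter readout, after 16 hr compound exposure of PR-UAS-bla HEK293T cells.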
# Sequence of Estrogen receptor beta (Homo sapiens) (Q92731 whole entry, looked up): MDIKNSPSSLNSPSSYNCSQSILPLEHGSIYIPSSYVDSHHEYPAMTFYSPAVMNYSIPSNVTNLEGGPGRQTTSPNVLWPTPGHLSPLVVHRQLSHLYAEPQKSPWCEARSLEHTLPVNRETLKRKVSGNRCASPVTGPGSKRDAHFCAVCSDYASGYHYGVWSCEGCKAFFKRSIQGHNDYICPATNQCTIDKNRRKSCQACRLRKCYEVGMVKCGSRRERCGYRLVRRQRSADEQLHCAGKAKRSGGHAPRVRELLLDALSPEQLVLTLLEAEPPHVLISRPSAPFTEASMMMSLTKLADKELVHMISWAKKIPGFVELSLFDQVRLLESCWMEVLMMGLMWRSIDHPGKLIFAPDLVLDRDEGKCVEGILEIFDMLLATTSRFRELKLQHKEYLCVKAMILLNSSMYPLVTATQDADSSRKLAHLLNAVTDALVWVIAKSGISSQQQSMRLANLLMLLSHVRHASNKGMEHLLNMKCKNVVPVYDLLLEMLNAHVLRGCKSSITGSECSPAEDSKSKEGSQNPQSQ
# Sequence of Progesterone receptor (Homo sapiens) (P06401 whole entry, looked up): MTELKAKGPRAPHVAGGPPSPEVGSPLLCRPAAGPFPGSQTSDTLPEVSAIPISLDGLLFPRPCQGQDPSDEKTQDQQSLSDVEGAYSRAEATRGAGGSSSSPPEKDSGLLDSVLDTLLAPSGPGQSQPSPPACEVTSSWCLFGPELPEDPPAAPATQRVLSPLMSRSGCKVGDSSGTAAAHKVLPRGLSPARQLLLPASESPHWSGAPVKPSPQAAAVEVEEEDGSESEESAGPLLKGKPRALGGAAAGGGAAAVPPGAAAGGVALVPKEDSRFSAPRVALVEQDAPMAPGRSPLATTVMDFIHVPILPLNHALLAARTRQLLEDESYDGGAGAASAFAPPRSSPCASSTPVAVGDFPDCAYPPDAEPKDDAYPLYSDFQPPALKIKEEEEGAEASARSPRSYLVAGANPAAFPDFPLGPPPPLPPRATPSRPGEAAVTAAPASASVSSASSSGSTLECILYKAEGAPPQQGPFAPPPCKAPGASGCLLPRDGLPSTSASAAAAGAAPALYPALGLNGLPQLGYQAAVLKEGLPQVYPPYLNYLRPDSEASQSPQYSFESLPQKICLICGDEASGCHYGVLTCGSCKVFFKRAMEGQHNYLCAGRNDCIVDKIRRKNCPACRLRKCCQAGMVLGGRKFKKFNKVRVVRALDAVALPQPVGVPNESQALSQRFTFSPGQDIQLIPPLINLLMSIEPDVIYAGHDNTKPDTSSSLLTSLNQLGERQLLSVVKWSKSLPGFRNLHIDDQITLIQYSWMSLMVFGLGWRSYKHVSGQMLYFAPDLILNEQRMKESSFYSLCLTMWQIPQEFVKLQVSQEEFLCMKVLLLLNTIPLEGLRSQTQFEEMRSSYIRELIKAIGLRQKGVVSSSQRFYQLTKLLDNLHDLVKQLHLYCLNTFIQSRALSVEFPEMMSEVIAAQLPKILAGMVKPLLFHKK
# Sequence of Thyrotropin-releasing hormone receptor (Homo sapiens) (P34981 whole entry, looked up): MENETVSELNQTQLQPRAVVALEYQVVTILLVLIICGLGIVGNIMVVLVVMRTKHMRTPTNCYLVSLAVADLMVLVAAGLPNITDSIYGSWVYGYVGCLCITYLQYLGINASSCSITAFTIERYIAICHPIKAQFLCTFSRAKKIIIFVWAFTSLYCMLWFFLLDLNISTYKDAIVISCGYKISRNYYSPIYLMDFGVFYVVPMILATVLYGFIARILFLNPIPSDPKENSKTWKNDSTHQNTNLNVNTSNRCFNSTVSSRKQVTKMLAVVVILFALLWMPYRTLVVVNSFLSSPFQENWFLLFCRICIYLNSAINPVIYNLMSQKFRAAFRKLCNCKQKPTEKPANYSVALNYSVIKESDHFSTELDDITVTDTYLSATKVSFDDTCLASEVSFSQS
# Sequence of Estrogen receptor (Homo sapiens) (P03372 whole entry, looked up): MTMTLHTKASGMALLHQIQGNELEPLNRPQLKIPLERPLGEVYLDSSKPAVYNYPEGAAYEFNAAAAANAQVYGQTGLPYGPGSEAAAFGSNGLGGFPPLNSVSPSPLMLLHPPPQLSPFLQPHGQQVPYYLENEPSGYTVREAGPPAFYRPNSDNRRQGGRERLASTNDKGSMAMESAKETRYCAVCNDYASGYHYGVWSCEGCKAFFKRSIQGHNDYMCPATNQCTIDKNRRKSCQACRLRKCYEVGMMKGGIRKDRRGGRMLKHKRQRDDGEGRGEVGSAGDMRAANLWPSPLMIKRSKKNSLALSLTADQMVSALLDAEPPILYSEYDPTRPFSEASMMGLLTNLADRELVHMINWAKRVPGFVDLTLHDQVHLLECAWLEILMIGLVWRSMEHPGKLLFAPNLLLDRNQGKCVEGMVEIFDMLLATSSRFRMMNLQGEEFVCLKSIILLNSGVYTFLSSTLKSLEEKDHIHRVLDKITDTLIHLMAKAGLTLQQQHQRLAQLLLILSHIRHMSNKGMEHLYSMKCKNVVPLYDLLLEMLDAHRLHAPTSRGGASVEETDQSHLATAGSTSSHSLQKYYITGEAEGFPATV
# Sequence of Androgen receptor (Homo sapiens) (P10275 whole entry, looked up): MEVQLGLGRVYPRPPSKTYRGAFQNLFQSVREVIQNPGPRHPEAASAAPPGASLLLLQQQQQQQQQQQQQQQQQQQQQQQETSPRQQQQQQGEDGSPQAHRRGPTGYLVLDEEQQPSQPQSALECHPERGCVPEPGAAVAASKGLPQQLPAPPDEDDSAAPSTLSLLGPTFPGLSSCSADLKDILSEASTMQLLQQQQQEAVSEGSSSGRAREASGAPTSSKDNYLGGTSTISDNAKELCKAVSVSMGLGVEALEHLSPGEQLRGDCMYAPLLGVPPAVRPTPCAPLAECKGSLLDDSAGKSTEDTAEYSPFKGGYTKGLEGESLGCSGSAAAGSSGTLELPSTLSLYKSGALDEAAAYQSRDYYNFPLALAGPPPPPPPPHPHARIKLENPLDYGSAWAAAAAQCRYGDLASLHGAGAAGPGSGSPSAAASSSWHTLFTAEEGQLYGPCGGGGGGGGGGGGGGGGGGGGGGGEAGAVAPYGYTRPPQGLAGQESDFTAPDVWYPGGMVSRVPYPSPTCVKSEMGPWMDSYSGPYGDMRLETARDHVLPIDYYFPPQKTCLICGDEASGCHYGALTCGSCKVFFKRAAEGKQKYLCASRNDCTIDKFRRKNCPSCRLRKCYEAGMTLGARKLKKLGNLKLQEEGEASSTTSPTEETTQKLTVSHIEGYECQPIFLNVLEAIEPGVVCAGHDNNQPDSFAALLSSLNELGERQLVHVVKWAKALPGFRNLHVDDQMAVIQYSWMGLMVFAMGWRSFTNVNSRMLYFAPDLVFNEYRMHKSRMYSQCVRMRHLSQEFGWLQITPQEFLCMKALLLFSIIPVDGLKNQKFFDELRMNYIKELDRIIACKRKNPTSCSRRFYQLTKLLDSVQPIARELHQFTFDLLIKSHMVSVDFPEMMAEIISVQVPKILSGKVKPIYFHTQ
# Sequence of Thyrotropin receptor (Homo sapiens) (P16473 whole entry, looked up): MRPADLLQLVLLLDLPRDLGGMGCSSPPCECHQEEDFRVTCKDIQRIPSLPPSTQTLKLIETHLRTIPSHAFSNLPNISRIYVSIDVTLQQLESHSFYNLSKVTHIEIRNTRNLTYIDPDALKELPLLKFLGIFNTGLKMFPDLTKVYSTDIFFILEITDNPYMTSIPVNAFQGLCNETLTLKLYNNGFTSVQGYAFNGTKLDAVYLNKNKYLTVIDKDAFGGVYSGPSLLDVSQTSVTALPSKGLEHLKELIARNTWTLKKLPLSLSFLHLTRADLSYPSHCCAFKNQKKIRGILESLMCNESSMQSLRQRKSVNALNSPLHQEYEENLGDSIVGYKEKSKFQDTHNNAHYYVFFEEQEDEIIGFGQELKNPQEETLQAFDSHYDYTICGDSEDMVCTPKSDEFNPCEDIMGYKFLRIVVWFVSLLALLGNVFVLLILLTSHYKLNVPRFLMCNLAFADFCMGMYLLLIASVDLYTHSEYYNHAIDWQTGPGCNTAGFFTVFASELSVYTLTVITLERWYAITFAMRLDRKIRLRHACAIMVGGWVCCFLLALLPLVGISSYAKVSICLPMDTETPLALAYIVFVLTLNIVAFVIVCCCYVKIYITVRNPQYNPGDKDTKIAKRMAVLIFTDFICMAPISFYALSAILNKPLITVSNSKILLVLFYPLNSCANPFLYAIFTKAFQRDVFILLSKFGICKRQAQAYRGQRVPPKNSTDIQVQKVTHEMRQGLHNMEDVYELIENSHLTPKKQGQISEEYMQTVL
Compound,Potency [1],Potency [2],Potency [3],Potency [4],Potency [5],Potency [6],Potency [7],Potency [8],Potency [9],Potency [10],Potency [11],outcome [12],outcome [13],outcome [14],Potency [15],outcome [16],Potency [17],outcome [18],Potency [19],Potency [20]
O=C(O)c1cc(C(=O)O)c(C(=O)O)cc1C(=O)O,inactive,inactive,inactive,inactive,inactive,inactive,inactive,inactive,inactive,inactive,inactive,inactive,inactive,inactive,–,–,–,–,–,–
O=[N+]([O-])c1ccc(Cl)cc1Cl,inactive,–,–,–,inactive,–,–,–,inactive,inactive,inactive,inactive,inactive,inactive,inactive,inactive,inactive,inactive,–,–
CCCc1nc(C)c2c(=O)[nH]c(-c3cc(S(=O)(=O)N4CCN(CC)CC4)ccc3OCC)nn12,–,–,inactive,inactive,inactive,inactive,inactive,–,inactive,inactive,inactive,inactive,inactive,inactive,inactive,–,–,–,inactive,–
OCCCO,–,–,inactive,inactive,inactive,inactive,inactive,inactive,inactive,–,inactive,inactive,inactive,inactive,inactive,inactive,inactive,inactive,inactive,inactive
CCCCCCC/C=C/C=O,–,–,–,–,inactive,–,inactive,inactive,inactive,–,inactive,–,inactive,inactive,inactive,inactive,inactive,inactive,–,–
C(/C=C/C=C/Nc1ccccc1)=Nc1ccccc1,–,–,inactive,inactive,–,–,inactive,inactive,inactive,inactive,inactive,inactive,inactive,inactive,inactive,–,–,inactive,inactive,–
CCC[Si](OC)(OC)OC,–,inactive,inactive,–,inactive,inactive,inactive,inactive,inactive,inactive,inactive,inactive,inactive,inactive,inactive,inactive,inactive,inactive,inactive,inactive
CCCC(=O)OCc1ccccc1,inactive,inactive,inactive,inactive,inactive,–,inactive,inactive,inactive,inactive,inactive,inactive,inactive,inactive,–,inactive,inactive,inactive,inactive,inactive
Cc1ccc2ccccc2c1[N+](=O)[O-],–,inactive,inactive,inactive,inactive,–,–,inactive,inactive,inactive,inactive,inactive,inactive,inactive,inactive,inactive,inactive,inactive,inactive,inactive
O=c1[nH]nc(-c2ccc([N+](=O)[O-])o2)o1,–,–,inactive,54.5 µM (active),–,–,inactive,inactive,54.5 µM (active),inactive,inactive,inactive,inactive,inactive,inactive,inactive,inactive,inactive,inactive,inactive
COc1ccc(C(=O)Nc2ccccc2)cc1[N+](=O)[O-],–,–,–,inactive,30.9 µM (active),–,inactive,inactive,inactive,54.9 µM (active),inactive,inactive,inactive,–,inactive,inactive,–,inactive,inactive,inactive
COC(=O)C(C)(C)C,inactive,–,–,–,–,–,inactive,–,inactive,–,–,inactive,inactive,inactive,inactive,inactive,inactive,inactive,–,–
Cc1ccccc1CCO,–,inactive,inactive,inactive,inactive,–,–,inactive,inactive,–,inactive,inactive,inactive,inactive,inactive,inactive,inactive,inactive,inactive,inactive
CC(C)NC(=O)c1ccccc1N,inactive,–,–,–,inactive,–,inactive,inactive,inactive,–,inactive,inactive,inactive,inactive,inactive,inactive,–,inactive,–,–
Oc1ccc(Oc2ccccc2)cc1,–,–,–,–,inactive,–,inactive,41 µM (active),inactive,20.6 µM (active),inactive,inactive,inactive,inactive,inactive,inactive,inactive,–,inactive,–
CCCC1CCOC(C)S1 (stereo unspecified),–,inactive,inactive,–,inactive,inactive,inactive,inactive,inactive,inactive,inactive,inactive,inactive,inactive,inactive,inactive,inactive,inactive,inactive,inactive
CO[C@@H]1[C@@H](O[C@@H]2O[C@H](C)[C@@H](O[C@H]3C[C@@](C)(O)[C@@H](O)[C@H](C)O3)[C@H](N(C)C)[C@H]2O)[C@@H](CC=O)C[C@@H](C)[C@@H](O[C@@H]2CC[C@H](N(C)C)[C@@H](C)O2)/C=C/C=C/C[C@@H](C)OC(=O)C[C@H]1OC(C)=O,–,–,inactive,inactive,–,–,inactive,inactive,inactive,–,inactive,inactive,inactive,inactive,inactive,–,–,inactive,–,–
CCC(C(=O)O)c1ccc(N2Cc3ccccc3C2=O)cc1 (stereo unspecified),inactive,–,–,–,–,inactive,inactive,inactive,inactive,inactive,inactive,inactive,inactive,–,inactive,–,–,inactive,inactive,inactive
